The structures appear in SMILES notation. Records with an inconclusive call do not appear. The source made the active and inactive calls. The call rests on the fitted dose curve; in most records, active means well fitted curve in the direction sought with a large enough effect; inconclusive means small, poorly fitted or top-dose-only effect, or another doubt; inactive means no such curve, though single readings can be large; an effect the other way counts as inactive or inconclusive.
Potency means the concentration at half of the fitted maximal effect.

A short description of the first assay: Quantitative High-Throughput drug screen in 47 multiple myeloma cell lines against the NCATS MIPE library collection: MOLP8_DSMZ cell viability assay (AID 1918977). Further: nearly all actives have a fitted effect of over 45% in size. The conditions noted are these: MOLP8 myeloma viability, CellTiter-Glo ATP luminescence, 48 h; series mostly up to 45.8 µM. In a few lines: (§1)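 500 cells/well; MIPE 4.0 drugs pin-transferred; 48 h, 37C, 5% CO2. CellTiter-Glo, 5 min RT, luminescence. Controls: DMSO 100%, media 0%.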
With `Cc1cnc(Nc2ccc(F)cc2Cl)nc1-c1c[nH]c(C(=O)N[C@H](CO)c2cccc(Cl)c2)c1`, the Potency was 23.5 µM (active). On to `CN(C)CC=CC(=O)Nc1cc2c(Nc3ccc(F)c(Cl)c3)ncnc2cc1O[C@H]1CCOC1`, for which the Potency is 18.7 µM (active). The same measure, in the same setting: to `Clc1cccc(-c2nnnn2Cc2cccnc2)c1Cl` belongs “inactive”; to `N#CCNC(=O)c1ccc(-c2ccnc(Nc3ccc(N4CCOCC4)cc3)n2)cc1`, 11.8 µM (active). Still for that read-out and setting: to `Nc1ncnc2c1c(-c1cnc3[nH]ccc3c1)nn2C1CCCC1` belongs 0.105 µM (active); to `NC1(Cc2ccc(Cl)cc2)CCN(c2ncnc3[nH]ccc23)CC1`, 8.33 µM (active).

The nature of the next assay: Quantitative High-Throughput drug screen in 47 multiple myeloma cell lines against the NCATS MIPE library collection: NCIH929_DSMZ cell viability assay (AID 1918978). Further: nearly all actives have a fitted effect of over 35% in size. The conditions noted are these: NCI-H929 myeloma viability, CellTiter-Glo ATP, 48 h; series mostly up to 45.8 µM. In a few lines:
as §1
Consider `O=C(Nc1ncc(-c2cc(C(F)F)nn2-c2c(Cl)cccc2Cl)s1)C1CC1`, for which the Potency is 2.64 µM (active). On the same count and under the same terms, to `Cc1[nH]nc2ccc(-c3cncc(OC[C@@H](N)Cc4ccccc4)c3)cc12` belongs 1.48 µM (active); to `Nc1ncnc2c1c(-c1cccc(OCc3ccccc3)c1)cn2C1CC(CN2CCCC2)C1` (stereo not given), 0.0833 µM (active). On the same count and under the same terms, to `COc1cc(C)c(Sc2cnc(NC(=O)c3ccc(CNC(C)C(C)C)cc3)s2)cc1C(=O)N1CCN(C(C)=O)CC1` (stereo not given) belongs 2.96 µM (active). Take `COc1cc2c(NC3CCN(C(C)C)CC3)nc(C3CCCCC3)nc2cc1OCCCN1CCCC1`: the Potency was 5.26 µM (active). Turning to `Cc1cc(C(=O)N2CCN(c3cccc(Cl)c3)CC2)n(-c2ccccc2)n1`, the Potency is 16.6 µM (active).

Regarding `O=C(Cc1ccc(-c2ccc(OCCN3CCOCC3)cc2)cn1)NCc1ccccc1`, the Potency was 0.0935 µM (active).

Take `Cn1cc(-c2[nH]c3cc(NC(=O)[C@H](N)C4CCCCC4)cc4c3c2C=NNC4=O)cn1`: the Potency was 1.32 µM (active). Still for that read-out and setting: to `CC(C)c1ccccc1Cc1cc(C(=O)Nc2ccc(S(=O)(=O)c3ccccc3C(C)(C)C)cc2)c(O)c(O)c1O` belongs 7.43 µM (active); to `Nc1ccn([C@@H]2O[C@H](CO)[C@H](O)C2(F)F)c(=O)n1`, 0.264 µM (active). On the same count and under the same terms, to `O=C(CCCCCCC(=O)Nc1ccc([C@H]2O[C@@H](CSc3nc(-c4ccccc4)c(-c4ccccc4)o3)C[C@@H](c3ccc(CO)cc3)O2)cc1)NO` belongs 9.35 µM (active); to `CCS(=O)(=O)c1cccc(-c2cc(C(=O)NC3CCN(C)CC3)c(C)c3[nH]c4ncc(C)cc4c23)c1`, 1.18 µM (active); to `C#Cc1cccc(Nc2ncnc3cc(OC)c(OCCCCCCC(=O)NO)cc23)c1`, 0.0935 µM (active). For `CC=C1NC(=O)[C@H]2CSSCCC=C[C@H](CC(=O)N[C@H](C(C)C)C(=O)N2)OC(=O)[C@H](C(C)C)NC1=O`, the Potency was 0.0526 µM (active).

Turning to `O=c1[nH]nc(Sc2ncc([N+](=O)[O-])s2)n1-c1ccc2c(c1)OCCO2`, the Potency was 0.833 µM (active). The same measure, in the same setting: to `COc1ccc(-c2cc3c(C)nc(N)nc3n(C3CCC(OCCO)CC3)c2=O)cn1` (stereo not given) belongs 0.0093 µM (active); to `OCc1ccc(-c2ccc(-c3ccc(CO)s3)o2)s1`, 2.64 µM (active); to `Cc1cnc(Nc2ccc(F)cc2Cl)nc1-c1c[nH]c(C(=O)N[C@H](CO)c2cccc(Cl)c2)c1`, 16.6 µM (active).

`CC(C)c1cc(C(=O)N2Cc3ccc(CN4CCN(C)CC4)cc3C2)c(O)cc1O`: the Potency is 0.166 µM (active). The same measure, in the same setting: to `N#CCNC(=O)c1ccc(-c2ccnc(Nc3ccc(N4CCOCC4)cc3)n2)cc1` belongs 9.35 µM (active); to `Nc1ncnc2c1c(-c1cnc3[nH]ccc3c1)nn2C1CCCC1`, 0.235 µM (active). Same read-out and setting: to `NC1(Cc2ccc(Cl)cc2)CCN(c2ncnc3[nH]ccc23)CC1` belongs 0.935 µM (active); to `COc1ccc2c(c1)CC[C@@H](CN(C)CC(=O)O)[C@H]2c1ccccc1`, 5.26 µM (active).

On to `Nc1cc(C(F)(F)F)c(-c2cc(N3CCOCC3)nc(N3CCOCC3)n2)cn1`, for which the Potency is 0.209 µM (active).

Turning to `COc1cccc2c(NCc3ccccc3)nc(-n3c(N)nc4ccccc43)nc12`, the Potency was 3.32 µM (active).

A short description of a further assay: Quantitative High-Throughput drug screen in 47 multiple myeloma cell lines against the NCATS MIPE library collection: OCIMY1_PLB cell viability assay (AID 1918979). Further: nearly all actives have a fitted effect of over 35% in size. Conditions: OCI-MY1 myeloma viability, CellTiter-Glo ATP, 48 h; series mostly up to 45.8 µM. In a few lines:
as §1
On the technique in general: Cellular ATP, detected with luciferase, serves as a proxy for viable cell number.
Take `O=C(Nc1ncc(-c2cc(C(F)F)nn2-c2c(Cl)cccc2Cl)s1)C1CC1`: the Potency is 0.743 µM (active). Still for that read-out and setting: to `Cc1[nH]nc2ccc(-c3cncc(OC[C@@H](N)Cc4ccccc4)c3)cc12` belongs 6.62 µM (active); to `Nc1ncnc2c1c(-c1cccc(OCc3ccccc3)c1)cn2C1CC(CN2CCCC2)C1` (stereo not given), 10.5 µM (active); to `COc1cc2c(Oc3ccc(-c4cnc(Nc5ccc(F)cc5)n(C)c4=O)cc3F)ccnc2cc1OCCCN1CCOCC1`, 11.8 µM (active). For `COc1cc2c(NC3CCN(C(C)C)CC3)nc(C3CCCCC3)nc2cc1OCCCN1CCCC1`, the Potency was 7.43 µM (active). For `Cc1cc(C(=O)N2CCN(c3cccc(Cl)c3)CC2)n(-c2ccccc2)n1`, the Potency was 3.72 µM (active). On the same count and under the same terms, to `CC(C)c1ccccc1Cc1cc(C(=O)Nc2ccc(S(=O)(=O)c3ccccc3C(C)(C)C)cc2)c(O)c(O)c1O` belongs 23.5 µM (active); to `O=C(CCCCCCC(=O)Nc1ccc([C@H]2O[C@@H](CSc3nc(-c4ccccc4)c(-c4ccccc4)o3)C[C@@H](c3ccc(CO)cc3)O2)cc1)NO`, 18.7 µM (active). Regarding `COc1cc2ncnc(Nc3ccc(F)c(Cl)c3)c2cc1NC(=O)C=CCN1CCCCC1`, the Potency is 26.4 µM (active). The same measure, in the same setting: to `C#Cc1cccc(Nc2ncnc3cc(OC)c(OCCCCCCC(=O)NO)cc23)c1` belongs 1.05 µM (active). `CC=C1NC(=O)[C@H]2CSSCCC=C[C@H](CC(=O)N[C@H](C(C)C)C(=O)N2)OC(=O)[C@H](C(C)C)NC1=O`: the Potency is 0.118 µM (active). The same measure, in the same setting: to `O=c1[nH]nc(Sc2ncc([N+](=O)[O-])s2)n1-c1ccc2c(c1)OCCO2` belongs 3.72 µM (active); to `CC[C@@]1(O)C(=O)OCc2c1cc1n(c2=O)Cc2cc3cc(O)ccc3nc2-1`, 1.66 µM (active). Still for that read-out and setting: to `COc1ccc(-c2cc3c(C)nc(N)nc3n(C3CCC(OCCO)CC3)c2=O)cn1` (stereo not given) belongs 0.0833 µM (active).

As for `OCc1ccc(-c2ccc(-c3ccc(CO)s3)o2)s1`, the Potency was 23.5 µM (active). As to `CN1CCN(c2cc(C(=O)Nc3ccc4c(c3)-c3c(c(C(N)=O)nn3-c3ccc(F)cc3)CC4)c(Cl)cn2)CC1`, the Potency is 26.4 µM (active). As for `Cc1cnc(Nc2ccc(F)cc2Cl)nc1-c1c[nH]c(C(=O)N[C@H](CO)c2cccc(Cl)c2)c1`, the Potency is 26.4 µM (active). On the same count and under the same terms, to `CN(C)CC=CC(=O)Nc1cc2c(Nc3ccc(F)c(Cl)c3)ncnc2cc1O[C@H]1CCOC1` belongs 16.6 µM (active); to `CC(C)c1cc(C(=O)N2Cc3ccc(CN4CCN(C)CC4)cc3C2)c(O)cc1O`, 0.418 µM (active); to `Clc1cccc(-c2nnnn2Cc2cccnc2)c1Cl`, “inactive”. In the case of `N#CCNC(=O)c1ccc(-c2ccnc(Nc3ccc(N4CCOCC4)cc3)n2)cc1`, the Potency is 23.5 µM (active). Consider `Nc1ncnc2c1c(-c1cnc3[nH]ccc3c1)nn2C1CCCC1`, for which the Potency was 1.87 µM (active). Turning to `Nc1cc(C(F)(F)F)c(-c2cc(N3CCOCC3)nc(N3CCOCC3)n2)cn1`, the Potency is 0.469 µM (active). As for `COc1cccc2c(NCc3ccccc3)nc(-n3c(N)nc4ccccc43)nc12`, the Potency was 7.43 µM (active).

These data come from PubChem BioAssay (NCATS).
